# Unmarked numbers belong to inactive results. Calls come from the whole dose curve; as a rule, active = well fitted curve in the direction sought with a large enough effect; inactive = no such curve, though single readings can be large or run the other way.
# Assay: qHTS for small molecule inhibitors of Yes1 kinase: Counter Assay (AID 686950);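 note: no kinase present so only ADP-Glo detection of a fixed ADP amount is tested; luminescence from ADP-Glo reporting ADP in a fixed ATP and ADP mixture; 0% = DMSO wells with ATP plus ADP and -100% = ATP-only wells without ADP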
# Conditions: series mostly up to 76.9 µM; activity change, negative = inhibition: at the top concentration
# In short: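 ADP-Glo luminescence read after a 60 min room-temperature incubation of compound with an ATP/ADP mix (0.08 mM/0.02 mM) and no kinase, following a 20 min compound preincubation. Signal scaled between ATP+ADP (max) and 0.1 mM ATP-only (min) wells; Tris pH 7.5, Mg2+, DTT.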
row,Structure (SMILES),"activity change, negative = inhibition"
1,S=C(NCc1ccc2c(c1)OCO2)N1CCN(c2ncnc3c2oc2ccccc23)CC1,3.91%
2,CCC(C)n1ncn(-c2ccc(N3CCN(c4ccc(OC[C@H]5CO[C@](Cn6cncn6)(c6ccc(Cl)cc6Cl)O5)cc4)CC3)cc2)c1=O (some centres not stated),7.27%
3,O=C(NOC[C@H](O)CO)c1ccc(F)c(F)c1Nc1ccc(I)cc1F,2.63%
4,C[C@]12CC[C@H](O)CC1=CC[C@@H]1[C@H]2CC[C@]2(C)C(c3cccnc3)=CC[C@H]12,1.56%
5,Cc1c(C)c2c(c(C)c1O)CCC(C)(COc1ccc(CC3SC(=O)NC3=O)cc1)O2 (configuration not stated),4.86%
6,Oc1cccc(-c2nc(N3CCOCC3)c3oc4ncccc4c3n2)c1,4.13%
7,COc1cc(Nc2ncc3c(n2)-c2ccc(Cl)cc2C(c2c(F)cccc2OC)=NC3)ccc1C(=O)O,4.02%
8,Cc1ccccc1C(C(=O)NC1CCCC1)N(C(=O)Cn1cnc2ccccc21)c1cccc(F)c1 (configuration not stated),-0.61%
9,COc1ccccc1-c1cccc(-c2c(O)c3cc(C#N)c(Cl)cc3[nH]c2=O)c1,3.81%
10,OCCC#Cc1nc(-c2ccc(F)cc2)c(-c2ccncc2)n1CCCc1ccccc1,-1.94%
11,C/C(=C\C(=O)Nc1ccccc1C(=O)O)c1ccc2ccccc2c1,4.65%
12,C[C@]1(c2nc3c(C(N)=O)cccc3[nH]2)CCCN1,5.08%
13,O=C(c1cc(Cc2n[nH]c(=O)c3ccccc23)ccc1F)N1CCN(C(=O)C2CC2)CC1,7.5%
14,CN(C)c1ccc(Nc2nc(N)n(C(=O)c3c(F)cccc3F)n2)cc1,3.88%
15,COc1cc(F)c(F)c(Nc2ccc(I)cc2F)c1NS(=O)(=O)C1(C[C@H](O)CO)CC1,1.61%
16,Cc1ccc(-n2nc(C(C)(C)C)cc2NC(=O)Nc2ccc(OCCN3CCOCC3)c3ccccc23)cc1,-4.74%
17,Cc1cc(SCc2sc(-c3ccc(C(F)(F)F)cc3)nc2C)ccc1OCC(=O)O,2.46%
18,CCC(C)(C)C(=O)O[C@H]1C[C@@H](C)C=C2C=C[C@H](C)[C@H](CC[C@@H]3C[C@@H](O)CC(=O)O3)[C@H]21,3.33% [at 47.8 µM]
19,O=C(Nc1cccnc1)N1CCC(Cc2cccc(Oc3ccc(C(F)(F)F)cn3)c2)CC1,3.25%

row,Structure (SMILES),"activity change, negative = inhibition"
1,CN(C)C(=O)c1ccc(S(=O)(=O)c2ccc(NC(=O)[C@@](C)(O)C(F)(F)F)c(Cl)c2)cc1,-2.49%
2,COc1cc2nccc(Oc3ccc(NC(=O)NC4CC4)c(Cl)c3)c2cc1C(N)=O,-10.9%
3,Cc1c(CCOc2ccc(C(=O)O)cc2)c2cc(Cl)ccc2n1C(c1ccccc1)c1ccccc1,1.78%
4,Cc1cc([C@@H](C)Nc2ccccc2C(=O)O)c2nc(N3CCOCC3)cc(=O)n2c1,5.91%
5,COc1cccc2cc(-c3nc(C4CCC(C(=O)O)CC4)n4ncnc(N)c34)[nH]c12 (configuration not stated),7.56%
6,C#Cc1cccc(Nc2ncnc3cc(OCCOC)c(OCCOC)cc23)c1,2.84%
7,CC(=O)NC(C)c1ccc(Oc2ccc(OC(C)C)cc2)cc1 (configuration not stated),0.466%
8,Cc1cc(C=c2sc3nc4ccccc4n3c2=O)c(C)n1-c1ccccc1,0.0219%
9,CCOc1ccn(-c2ccc(F)cc2)c(=O)c1C(=O)Nc1ccc(Oc2ccnc(N)c2Cl)c(F)c1,6.39%
10,CCCS(=O)(=O)Nc1ccc(F)c(C(=O)c2c[nH]c3ncc(Cl)cc23)c1F,-1.34%
11,COc1ccc(COc2cc3oc(=O)c4cc(C(C)O)ccc4c3cc2OC)cc1 (configuration not stated),1.3%
12,O=C(O)c1ccc(-c2c[nH]c3ccc(-c4ccccc4)cc23)cc1C1CCCC1,-5.1%
13,CCCn1c(=O)c2[nH]c(C34CC5CC3C[C@@H](C5)C4)nc2n(CCC)c1=O,-5.56%
14,O=C(Nc1ccc(F)c(C(F)(F)F)c1)Nc1nnc(-c2ccncc2)s1,2.96%
15,CC[C@H](Nc1ncnc2nc[nH]c12)c1nc2cccc(F)c2c(=O)n1-c1ccccc1,8.07%
16,Cc1cc2c(F)c(Oc3ncnn4cc(OC[C@@H](C)O)c(C)c34)ccc2[nH]1,4.96%
17,CCn1c(-c2nonc2N)nc2c(C#CC(C)(C)O)ncc(OC[C@H]3CCCNC3)c21,-2.27%
18,CC(C)(C)OC(=O)CN(Cc1ccc(Cl)cc1)Cc1ccc([N+](=O)[O-])s1,0.92%

# Reference: PubChem BioAssay (NCATS)
